Records with an inconclusive call do not appear. Activity calls are given as the source filed them. Unless noted, the call rests on the fitted dose curve.
Experiments:
[1] = qHTS assay to identify small molecule agonists of the sonic hedgehog signaling (Shh) pathway (AID 1259368);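 further: NIH/3T3-derived 3T3Gli1-Luc cells carrying a stable Gli1-driven firefly luciferase reporter; series mostly up to about 92 µM; nearly all actives have a fitted effect of over 15% in size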
Method in brief: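 Cells of a mouse NIH/3T3 clone stably expressing luciferase under the Gli1 transcriptional response element are exposed to test chemicals for 24 hr at 37 C. Pathway activation is detected as a rise in luminescence.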

[2] = qHTS assay to identify small molecule antagonists of the sonic hedgehog signaling (Shh) pathway (AID 1259369); further: nearly all actives have a fitted effect of over 45% in size
Method in brief: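 Cells are plated and held 4hr at 37 C, compounds (DMSO) are pinned in, conditioned medium is added to stimulate the pathway, and after 24hr luciferase reagent is added for 30min before luminescence is read.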

[3] = target: Estrogen receptor beta (Homo sapiens) (UniProt Q92731); assay: qHTS assay to identify small molecule agonists of the estrogen receptor beta (ER-beta) signaling pathway (AID 1259377; active means well fitted activation curve with a large enough effect in the signal ratio in the repeat runs, not every such curve was filed as active; the % refers to the signal ratio)
Method in brief: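 Reporter cells (HEK293T, ER-beta-UAS-bla) receive compounds or DMSO after a 6 hr pre-incubation. They then incubate 16 hr at 37C/5% CO2, and fluorescence from LiveBLAzer B/G substrate is measured after 2 hours at room temperature.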

[4] = target: Estrogen receptor beta (Homo sapiens) (UniProt Q92731); assay: qHTS assay to identify small molecule antagonists of the estrogen receptor beta (ER-beta) signaling pathway (AID 1259378; active means well fitted inhibition curve with a large enough effect in the signal ratio in the repeat runs, not every such curve was filed as active; the % refers to the signal ratio)
Method in brief: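 ER-beta-UAS-bla HEK293T cells in 2% charcoal-stripped FBS medium treated with compound plus 1nM final 17-beta-estradiol for 16 hr at 37C. Beta-lactamase reporter read by FRET substrate fluorescence after 2 hours at room temperature.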

[5] = qHTS assay to identify small molecule agonists of the androgen receptor (AR) signaling pathway in the presence of an antagonist - cell viability counter screen (AID 1259379; active means well fitted curve in the direction sought with a large enough effect in the repeat runs; an effect the other way counts as inactive or inconclusive;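 further: MDA-kb2 human breast cancer cells carrying an MMTV luciferase reporter; series mostly up to about 92 µM; nearly all actives have a fitted effect of over 25% in size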)
Method in brief: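 Cytotoxicity is assessed by CellTiter-Fluor in MDA-kb2 cells carrying an MMTV-driven luciferase reporter. Cells receive 3.0uM nilutamide plus compounds at 15 concentrations and incubate 16 hr at 37C without CO2 before fluorescence reading.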

[6] = qHTS assay to identify small molecule agonists of the estrogen receptor beta (ER-beta) signaling pathway - cell viability counter screen (AID 1259380; active means well fitted curve in the direction sought with a large enough effect in the repeat runs; an effect the other way counts as inactive or inconclusive; further: nearly all actives have a fitted effect of over 30% in size)
Method in brief: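 Cytotoxicity is measured in parallel with the reporter screen: after 16 hr compound exposure at 37C and a 2 hr LiveBLAzer step, CellTiter-Glo is added to the same ER-beta-UAS-bla HEK293T wells and luminescence read after 30 min.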

[7] = target: Androgen receptor (Homo sapiens) (UniProt P10275); assay: qHTS assay to identify small molecule agonists of the androgen receptor (AR) signaling pathway in the presence of an antagonist (AID 1259381); further: nearly all actives have a fitted effect of over 15% in size
Method in brief: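 Agonist-mode confirmation screen: human MDA-kb2 cells stably expressing luciferase under an MMTV promoter bearing AR and GR response elements, co-treated with 3.0uM nilutamide (final). Luminescence measured after 16hr compound incubation.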

[8] = qHTS assay to identify small molecule antagonists of the estrogen receptor beta (ER-beta) signaling pathway - cell viability counter screen (AID 1259382; active means well fitted curve in the direction sought with a large enough effect in the repeat runs; an effect the other way counts as inactive or inconclusive; further: series mostly up to about 92 µM; nearly all actives have a fitted effect of over 55% in size)
Method in brief: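 Cytotoxicity counter screen multiplexed with the beta-lactamase antagonist assay: GripTite HEK293T ER-beta-bla cells were treated 16 hr with test chemicals in the presence of 1nM 17-beta-estradiol, and viability was measured by CellTiter-Glo.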

[9] = target: Estrogen receptor (Homo sapiens) (UniProt P03372); assay: qHTS assay to identify small molecule agonists of the estrogen receptor alpha (ER-alpha) signaling pathway in the presence of an antagonist (AID 1259383); further: top concentration of the series differs between compounds; nearly all actives have a fitted effect of over 15% in size
Method in brief: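 Agonist-mode confirmation in the presence of the ER antagonist ICI-182,780 at 10.0nM final. Breast-derived VM7Luc4E2 reporter cells were exposed to compounds for 22hr, and ERE-driven luciferase was quantified by luminescence.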

[10] = qHTS assay to identify small molecule agonists or antagonists of the thyroid stimulating hormone receptor (TSHR) signaling pathway - wild type cell line counter screen (AID 1259384)
Method in brief: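 Wild-type Hek293 cells, 800/well, 18 h at 37C, then compound with Ro20-1724 for 30 min RT. cAMP by HTRF (cAMP-d2/anti-cAMP cryptate), 1 h RT, fluorescence read. 15 concentrations, triplicates.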

[11] = target: Thyrotropin receptor (Homo sapiens) (UniProt P16473); assay: qHTS assay to identify small molecule antagonists of the thyroid stimulating hormone receptor (TSHR) signaling pathway (AID 1259385); further: nearly all actives have a fitted effect of over 20% in size
Method in brief: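 TSHR-HEK293 cells (800/well) plated 18 h, then compounds with Ro20-1724 and TSH at 1.5 ng/mL final, 30 min at room temperature. cAMP quantified by HTRF (cAMP-d2/anti-cAMP-cryptate, 1 h); 15 concentrations in triplicate.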

[12] = qHTS assay to identify small molecule agonists of the estrogen receptor alpha (ER-alpha) signaling pathway in the presence of an antagonist - cell viability counter screen (AID 1259386; active means well fitted curve in the direction sought with a large enough effect in the repeat runs; an effect the other way counts as inactive or inconclusive;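 further: series mostly up to about 92 µM; cells exposed to compounds for 22 h at 37 °C before the viability read; nearly all actives have a fitted effect of over 30% in size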)
Method in brief: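 Cytotoxicity was measured in parallel with the ERE-luciferase agonist screen, in the same wells. The cells were VM7Luc4E2, which endogenously express ER-alpha, and treatment was with compounds plus 10.0nM ICI-182,780 for 22hr.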

[13] = target: Progesterone receptor (Homo sapiens) (UniProt P06401); assay: qHTS assay to identify small molecule agonists of the progesterone receptor (PR) signaling pathway (AID 1346784); further: nearly all actives have a fitted effect of over 30% in size
Method in brief: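 Reporter assay, GripTite PR-UAS-bla HEK 293T cells: 16 hr exposure to DMSO-dissolved compounds at 37C, 5% CO2, in steroid-depleted (2% charcoal-stripped FBS) medium; beta-lactamase measured by FRET fluorescence.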

[14] = target: Progesterone receptor (Homo sapiens) (UniProt P06401); assay: qHTS assay to identify small molecule antagonists of the progesterone receptor (PR) signaling pathway (AID 1346795; active means well fitted inhibition curve with a large enough effect in the signal ratio in the repeat runs, not every such curve was filed as active; the % refers to the signal ratio)
Method in brief: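 Stimulus R5020 at 1 nM final; cells HEK293T PR-UAS-bla; medium with 2% charcoal-stripped FBS; compound exposure 16 hr at 37C, 5% CO2; detection by FRET beta-lactamase substrate, 2 hr, room temperature.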

[15] = qHTS assay to identify small molecule agonists of the progesterone receptor (PR) signaling pathway - cell viability counter screen (AID 1346799); further: nearly all actives have a fitted effect of over 45% in size
Method in brief: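 Multiplexed viability read: CellTiter-Glo luminescence, 30 min RT, following LiveBLAzer FRET measurement on PR-UAS-bla HEK293T cells exposed to compounds 16 hr.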

[16] = qHTS assay to identify small molecule antagonists of the TGF-beta/Smad signaling pathway - cell viability counter screen (AID 1346824; active means well fitted curve in the direction sought with a large enough effect in the repeat runs; an effect the other way counts as inactive or inconclusive; further: nearly all actives have a fitted effect of over 50% in size)
Method in brief: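 SBE-bla HEK 293T cells, incubated overnight, then compound plus 0.25 ng/mL TGF-beta1 (stock added) for 5 hr at 37 C. Viability was read in the same wells by CellTiter-Glo luminescence after 30 min at room temperature.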

[17] = qHTS assay to identify small molecule agonists of the TGF-beta/Smad signaling pathway - cell viability counter screen (AID 1346829; active means well fitted curve in the direction sought with a large enough effect in the repeat runs; an effect the other way counts as inactive or inconclusive; further: top concentration of the series differs between compounds; nearly all actives have a fitted effect of over 45% in size)
Method in brief: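 SBE-bla HEK 293T cells plated overnight, compound exposure 5 hr at 37 C. Viability read in the same wells by CellTiter-Glo luminescence after 30 min at room temperature, following the beta-lactamase read.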

[18] = target: Thyrotropin-releasing hormone receptor (Homo sapiens) (UniProt P34981); assay: qHTS assay to identify small molecule antagonists of the thyrotropin-releasing hormone receptor (TRHR) signaling pathway (AID 1346877; active means well fitted inhibition curve with a large enough effect in the repeat runs, not every such curve was filed as active; further: series mostly up to about 51 µM)
Method in brief: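 Antagonism is measured as suppression of the calcium response to 1 nM TRH in TRHR-HEK293 cells that have been dye-loaded for 2 h at 37 °C after overnight plating. Each compound is tested at 15 concentrations in triplicate.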

[19] = qHTS assay to identify small molecule antagonists of the progesterone receptor (PR) signaling pathway - cell viability counter screen (AID 1346798; active means well fitted curve in the direction sought with a large enough effect in the repeat runs; an effect the other way counts as inactive or inconclusive; further: series mostly up to about 92 µM; nearly all actives have a fitted effect of over 50% in size)
Method in brief: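 In the same plates used for the beta-lactamase readout, cell viability of compound- and R5020-treated PR-UAS-bla HEK293T cells (16 hr, 37C) was assessed by CellTiter-Glo luminescence.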

[20] = qHTS assay to identify small molecule agonists of the TGF-beta/Smad signaling pathway (AID 1346859; active means well fitted activation curve with a large enough effect in the signal ratio in the repeat runs, not every such curve was filed as active; the % refers to the signal ratio; further: series mostly up to about 77 µM)
Method in brief: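 Screening used HEK 293T SBE-bla cells at 4,000/well. Test agents: 5 hr, 37 C. Detection: FRET substrate, 2 hr RT, then excitation 405 nm with emissions at 460 and 530 nm.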

Measured: Potency

Sequence of Estrogen receptor (Homo sapiens) (P03372 whole entry, looked up): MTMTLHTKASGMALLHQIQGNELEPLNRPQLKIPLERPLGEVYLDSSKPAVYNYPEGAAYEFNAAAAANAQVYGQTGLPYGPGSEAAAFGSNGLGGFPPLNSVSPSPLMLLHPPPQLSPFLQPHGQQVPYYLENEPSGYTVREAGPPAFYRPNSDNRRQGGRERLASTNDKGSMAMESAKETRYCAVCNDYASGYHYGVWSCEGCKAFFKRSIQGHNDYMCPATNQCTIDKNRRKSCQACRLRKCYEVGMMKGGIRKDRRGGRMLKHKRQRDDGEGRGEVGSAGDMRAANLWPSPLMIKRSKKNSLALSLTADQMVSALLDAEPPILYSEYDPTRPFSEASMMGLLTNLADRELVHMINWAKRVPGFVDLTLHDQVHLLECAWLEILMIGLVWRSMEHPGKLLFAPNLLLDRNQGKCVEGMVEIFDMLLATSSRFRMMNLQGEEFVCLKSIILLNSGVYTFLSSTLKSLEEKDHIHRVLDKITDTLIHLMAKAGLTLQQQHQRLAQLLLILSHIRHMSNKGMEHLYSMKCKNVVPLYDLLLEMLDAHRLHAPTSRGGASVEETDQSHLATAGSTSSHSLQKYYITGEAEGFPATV
Sequence of Androgen receptor (Homo sapiens) (P10275 whole entry, looked up): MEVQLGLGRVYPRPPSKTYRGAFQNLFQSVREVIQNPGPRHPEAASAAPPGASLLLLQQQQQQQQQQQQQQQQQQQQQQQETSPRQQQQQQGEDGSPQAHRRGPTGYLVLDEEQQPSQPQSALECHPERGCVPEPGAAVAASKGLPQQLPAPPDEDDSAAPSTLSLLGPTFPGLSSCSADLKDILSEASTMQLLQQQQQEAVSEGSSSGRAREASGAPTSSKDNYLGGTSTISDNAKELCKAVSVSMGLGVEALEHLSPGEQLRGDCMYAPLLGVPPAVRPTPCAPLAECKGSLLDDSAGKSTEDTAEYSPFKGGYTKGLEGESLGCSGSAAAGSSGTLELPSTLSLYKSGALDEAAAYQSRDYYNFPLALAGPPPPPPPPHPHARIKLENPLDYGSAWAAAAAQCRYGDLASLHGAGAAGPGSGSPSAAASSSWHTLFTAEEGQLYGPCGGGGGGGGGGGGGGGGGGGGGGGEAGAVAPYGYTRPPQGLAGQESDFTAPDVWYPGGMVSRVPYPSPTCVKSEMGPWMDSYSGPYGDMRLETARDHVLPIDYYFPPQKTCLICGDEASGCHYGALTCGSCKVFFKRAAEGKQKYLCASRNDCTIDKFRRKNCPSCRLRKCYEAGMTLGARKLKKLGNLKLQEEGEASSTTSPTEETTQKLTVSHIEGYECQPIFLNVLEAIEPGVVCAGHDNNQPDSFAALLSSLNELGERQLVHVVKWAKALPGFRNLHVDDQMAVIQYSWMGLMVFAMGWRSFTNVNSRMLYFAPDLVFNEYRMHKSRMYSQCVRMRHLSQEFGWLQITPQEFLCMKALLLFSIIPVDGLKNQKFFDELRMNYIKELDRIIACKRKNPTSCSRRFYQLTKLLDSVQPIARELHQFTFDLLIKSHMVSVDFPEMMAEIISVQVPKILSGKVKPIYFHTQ
Sequence of Estrogen receptor beta (Homo sapiens) (Q92731 whole entry, looked up): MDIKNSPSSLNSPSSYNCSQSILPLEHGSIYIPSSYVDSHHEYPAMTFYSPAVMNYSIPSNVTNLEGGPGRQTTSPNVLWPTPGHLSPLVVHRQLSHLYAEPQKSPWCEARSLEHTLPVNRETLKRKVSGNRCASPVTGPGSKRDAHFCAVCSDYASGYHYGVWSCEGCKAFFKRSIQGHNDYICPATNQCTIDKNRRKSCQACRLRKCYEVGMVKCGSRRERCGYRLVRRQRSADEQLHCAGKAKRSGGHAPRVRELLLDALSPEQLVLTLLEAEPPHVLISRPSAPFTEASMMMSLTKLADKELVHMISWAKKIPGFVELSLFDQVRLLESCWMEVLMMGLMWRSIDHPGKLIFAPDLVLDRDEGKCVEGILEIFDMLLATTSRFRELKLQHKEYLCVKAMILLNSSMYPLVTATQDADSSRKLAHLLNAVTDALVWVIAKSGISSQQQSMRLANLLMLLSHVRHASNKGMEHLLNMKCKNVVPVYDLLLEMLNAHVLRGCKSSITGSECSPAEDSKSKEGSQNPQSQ
Sequence of Thyrotropin receptor (Homo sapiens) (P16473 whole entry, looked up): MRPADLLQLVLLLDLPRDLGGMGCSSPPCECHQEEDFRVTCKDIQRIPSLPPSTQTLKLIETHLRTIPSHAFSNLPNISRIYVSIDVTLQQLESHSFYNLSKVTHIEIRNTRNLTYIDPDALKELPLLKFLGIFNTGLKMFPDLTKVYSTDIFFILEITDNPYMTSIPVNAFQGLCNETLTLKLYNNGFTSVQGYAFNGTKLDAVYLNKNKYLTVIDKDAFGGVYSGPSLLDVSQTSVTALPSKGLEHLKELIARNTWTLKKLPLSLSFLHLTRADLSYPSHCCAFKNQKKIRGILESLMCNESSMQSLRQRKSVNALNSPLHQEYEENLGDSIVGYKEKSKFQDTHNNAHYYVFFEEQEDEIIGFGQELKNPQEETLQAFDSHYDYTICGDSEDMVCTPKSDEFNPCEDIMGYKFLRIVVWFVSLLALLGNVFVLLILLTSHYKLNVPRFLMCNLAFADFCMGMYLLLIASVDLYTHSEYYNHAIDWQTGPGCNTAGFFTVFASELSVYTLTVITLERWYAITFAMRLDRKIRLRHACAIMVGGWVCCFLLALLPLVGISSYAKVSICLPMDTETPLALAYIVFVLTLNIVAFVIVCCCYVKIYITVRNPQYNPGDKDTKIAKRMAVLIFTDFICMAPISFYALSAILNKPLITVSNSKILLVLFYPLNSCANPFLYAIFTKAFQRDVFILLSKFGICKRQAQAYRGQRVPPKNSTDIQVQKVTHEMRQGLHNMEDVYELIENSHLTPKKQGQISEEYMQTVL
Sequence of Progesterone receptor (Homo sapiens) (P06401 whole entry, looked up): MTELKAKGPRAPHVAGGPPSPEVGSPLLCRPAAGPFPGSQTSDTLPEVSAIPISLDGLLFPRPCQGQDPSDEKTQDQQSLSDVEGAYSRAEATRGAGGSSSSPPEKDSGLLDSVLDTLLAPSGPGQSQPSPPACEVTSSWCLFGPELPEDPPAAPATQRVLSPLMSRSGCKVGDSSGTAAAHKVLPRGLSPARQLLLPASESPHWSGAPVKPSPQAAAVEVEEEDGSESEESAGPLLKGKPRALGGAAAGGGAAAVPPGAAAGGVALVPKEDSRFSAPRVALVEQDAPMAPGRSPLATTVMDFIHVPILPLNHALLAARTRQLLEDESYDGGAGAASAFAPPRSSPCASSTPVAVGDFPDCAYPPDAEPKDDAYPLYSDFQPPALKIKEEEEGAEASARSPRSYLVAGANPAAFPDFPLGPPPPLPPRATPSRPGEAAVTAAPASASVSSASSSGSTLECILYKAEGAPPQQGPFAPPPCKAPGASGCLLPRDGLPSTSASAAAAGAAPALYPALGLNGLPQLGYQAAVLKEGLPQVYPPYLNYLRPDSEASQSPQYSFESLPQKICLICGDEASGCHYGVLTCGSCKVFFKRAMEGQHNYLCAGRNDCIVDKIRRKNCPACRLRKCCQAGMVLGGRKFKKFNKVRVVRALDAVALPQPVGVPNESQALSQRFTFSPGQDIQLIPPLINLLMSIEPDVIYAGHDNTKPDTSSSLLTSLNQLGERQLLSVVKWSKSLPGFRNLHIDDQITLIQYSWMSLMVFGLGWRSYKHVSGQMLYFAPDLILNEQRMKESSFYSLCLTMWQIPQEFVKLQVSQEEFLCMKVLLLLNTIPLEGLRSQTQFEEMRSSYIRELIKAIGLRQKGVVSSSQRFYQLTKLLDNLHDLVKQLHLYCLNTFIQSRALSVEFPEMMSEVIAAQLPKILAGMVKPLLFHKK
Sequence of Thyrotropin-releasing hormone receptor (Homo sapiens) (P34981 whole entry, looked up): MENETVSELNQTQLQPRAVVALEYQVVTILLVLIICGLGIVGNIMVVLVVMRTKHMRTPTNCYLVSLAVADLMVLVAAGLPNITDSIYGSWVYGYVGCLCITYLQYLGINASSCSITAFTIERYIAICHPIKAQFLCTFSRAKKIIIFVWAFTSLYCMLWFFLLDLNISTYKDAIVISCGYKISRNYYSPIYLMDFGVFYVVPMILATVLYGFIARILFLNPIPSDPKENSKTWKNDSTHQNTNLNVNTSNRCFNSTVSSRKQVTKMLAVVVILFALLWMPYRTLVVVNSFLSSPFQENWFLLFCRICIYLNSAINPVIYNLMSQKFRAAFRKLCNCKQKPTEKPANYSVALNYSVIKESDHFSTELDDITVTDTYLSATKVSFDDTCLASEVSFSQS

CC(=O)OCC(CCn1cnc2cnc(N)nc21)COC(C)=O
not listed: [19] | [20]
inactive: all other assays above

Nc1cc(=O)[nH]c(N)n1
not listed: [7] | [18]
inactive: all other assays above

COc1cc(C(=O)N2CCCCCCC2)cc(OC)c1OC
not listed: [7] | [18]
inactive: all other assays above

CCOC(=O)Nc1ccc(NCc2ccc(F)cc2)nc1N
not listed: [7] | [18]
inactive: all other assays above

CCn1nc(C(=O)O)c(=O)c2cc3c(cc21)OCO3
not listed: [18]
inactive: all other assays above

CCOC(=O)C(=O)OCC
not listed: [7] | [18]
inactive: all other assays above

CC(NC(CCc1ccccc1)C(=O)O)C(=O)N1C(=O)N(C)CC1C(=O)O (stereo not drawn)
not listed: [9]
inactive: all other assays above

Reference: PubChem BioAssay (Tox21)
